# Source: PubChem BioAssay
# A selection: hits, their analogues and other compounds. The true share with any hit is near 9.4%.
# ELG1 repair inh – qHTS screen for small molecules that inhibit ELG1-dependent DNA repair in human embryonic kidney (HEK293T) cells expressing luciferase-tagged ELG1; HEK293T ELG1-luciferase reporter, luminescence, 16 h; DNA damage induced by 5-fluorouridine; Potency, µM (doses to about 46.1 µM), most hits filed as inhibitors; hit rate 2.3% among 330,000; note: nearly all actives have a fitted effect of over 55% in size
#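 Luminescence from the luciferase reporter, measured 30 min after ONE-Glo reagent at room temperature, was the read-out. Beforehand, 2,000 cells per well were exposed for 16 hr at 37 °C to 5-fluorouridine together with compound or vehicle.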
# ELG1 genotox – qHTS screen for small molecules that induce genotoxicity in human embryonic kidney (HEK293T) cells expressing luciferase-tagged ELG1 | AID 504466, 2011 | Potency, µM (series often up to 46 µM), actives largely listed as activators | hit rate 1.3% among 330,000 | HEK293T ELG1-luciferase reporter, luminescence, 16 h; note: nearly all actives have a fitted effect of over 60% in size
#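 Screening used a luciferase reporter fused to human ELG1 in HEK293T cells. Luminescence was read on a CCD plate imager after 16 hr exposure and 30 min ONE-Glo incubation.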
# Rab9 promoter act – qHTS Assay for Rab9 Promoter Activators; Huh7 Rab9 promoter-luciferase reporter, luminescence, 24 h; Potency, µM (titrated, usually from 9.22 µM), usual class: activators; hit rate 2.8% among 320,000; note: nearly all actives have a fitted effect of over 60% in size
#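 Luminescence from Amplite-detected luciferase (10 minutes, ambient) reports Rab9 promoter activation. Before that, stable Rab9-luciferase Huh7 cells (1500/well, reduced-serum OP-MEM I plus 10% FBS) were exposed to compound for 24 hours at 37C.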
# NPC1 prom act – qHTS Assay for NPC1 Promoter Activators. AID 485313, 2010. hit rate 2.4% among 320,000. Huh7 NPC1 promoter luciferase reporter, 24 h. Potency, µM (highest dose often 9.22 µM), usual class: activators; note: nearly all actives have a fitted effect of over 60% in size
#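 Stably transfected Huh7 (NPC1 promoter→luciferase), 1500 cells/well in Opti-MEM + 10% FBS, 2 h settle, then compound 24 h at 37 °C. Luminescence after 10 min with Amplite reagent.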
# SMN2 splice up – qHTS Assay for Enhancers of SMN2 Splice Variant Expression. HEK293 SMN2-luciferase splicing reporter, luminescence, 30-36 h. Potency, µM (doses to about 46.1 µM), hits mostly activators. hit rate 2.8% among 210,000; note: nearly all actives have a fitted effect of over 55% in size
#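 HEK293 cells carry an SMN2 minigene-luciferase reporter in which exon 7 inclusion puts luciferase in frame. Cells were seeded at 2000 cells/well, attached for 10-12 hours, then exposed to compounds for 30-36 hours at 37C before ONE-Glo luminescence.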
# FLuc modulator – qHTS profiling assay for firefly luciferase inhibitor/activator using purifed enzyme and Km concentrations of substrates (counterscreen for miR-21 project); AID 588342, 2011; purified FLuc, Km substrates, luminescence inhibition; Luciferin 4-monooxygenase (Photinus pyralis), P08659; Potency, µM (top dose mostly 57.5 µM), hits mostly inhibitors; hit rate 6.9% among 360,000; note: nearly all actives have a fitted effect of over 55% in size
# Target sequence (P08659 whole entry, looked up): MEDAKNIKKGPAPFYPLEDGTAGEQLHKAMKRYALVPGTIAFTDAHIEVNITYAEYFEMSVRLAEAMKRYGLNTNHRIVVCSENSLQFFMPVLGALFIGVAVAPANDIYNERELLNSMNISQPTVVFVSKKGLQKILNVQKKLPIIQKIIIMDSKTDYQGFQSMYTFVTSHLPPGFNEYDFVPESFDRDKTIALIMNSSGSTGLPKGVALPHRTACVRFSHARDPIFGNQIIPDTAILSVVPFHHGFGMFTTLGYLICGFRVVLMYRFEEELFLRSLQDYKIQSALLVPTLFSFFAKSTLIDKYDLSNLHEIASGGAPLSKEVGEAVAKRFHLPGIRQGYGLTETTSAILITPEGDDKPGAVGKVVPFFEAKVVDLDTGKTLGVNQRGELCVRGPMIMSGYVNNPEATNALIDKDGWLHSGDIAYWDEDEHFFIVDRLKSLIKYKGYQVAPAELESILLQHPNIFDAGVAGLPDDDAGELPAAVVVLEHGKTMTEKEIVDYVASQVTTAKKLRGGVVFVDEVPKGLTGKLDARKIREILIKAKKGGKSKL
#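 Purified P. pyralis luciferase, 10 nM final, with Km-level 10 uM D-luciferin and 10 uM ATP in 50 mM Tris acetate pH 7.5, 10 mM Mg acetate, 0.01% Tween-20, 0.05% BSA; 6-point qHTS titration about 60 µM downward; luminescence read.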
# A number is an active result; n = inactive; u = inconclusive; x = no result shown. Calls come from the whole dose curve; as a rule, active = well fitted curve in the direction sought with a large enough effect; inconclusive = small, poorly fitted or top-dose-only effect, or another doubt; inactive = no such curve, though single readings can be large; an effect the other way counts as inactive or inconclusive.
SMILES,ELG1 repair inh,ELG1 genotox,Rab9 promoter act,NPC1 prom act,SMN2 splice up,FLuc modulator
COc1ccc(/C=C2/N=C3CCCCCN3C2=O)cc1,u,u,n,n,n,16.9µM
COc1ccccc1-c1ccc(SCC(=O)NCCc2ccccc2)nn1,n,n,n,n,n,n
CCOc1cc(CN2CCN(C(=O)c3cccc4ccccc34)CC2)ccc1OC,15µM,n,n,n,x,n
COCCn1c(SCC(=O)Nc2sccc2C(N)=O)nc2cc(Cl)ccc2c1=O,23µM,n,n,n,x,n
Cc1ccc(-c2c(C(=O)NCCc3ccccc3)oc(=O)c3ccccc23)cc1,x,x,x,x,n,n
CCC(CC)C(=O)Nc1cc(-c2cccc(C)c2)nn1-c1ccccc1,x,x,x,x,x,n
CCC(=O)Nc1cccc(-c2cn3cccc(C)c3n2)c1,u,n,u,u,x,7.6µM
Cc1nc(NS(=O)(=O)c2ccccc2)sc1C(=O)N/N=C/c1ccccc1,n,n,n,n,x,9.5µM
CCc1ccc2c(c1)C(c1ccc(N3CCOCC3)cc1)=NNC(c1ccncc1)=N2,n,n,n,n,n,n
COC(=O)C1=C(C)NC(=O)NC1c1ccc(N2CCC(c3ccccc3)=N2)cc1 (centres undefined),u,n,n,n,x,n
COc1cc(/C=C2\SC(=O)NC2=O)ccc1Oc1cnccn1,n,n,n,n,x,n
CCOc1ccccc1NC(=O)c1nc2nc(C)cc(C(F)F)n2n1,x,x,x,x,x,n
COc1ccc(C2=Nc3ccc(OC(F)(F)F)cc3NC(c3cccnc3)=N2)cc1,x,x,x,x,n,n
CCOc1ccccc1-c1cc(C(=O)N/N=C/c2ccc(O)c(OC)c2)c2ccccc2n1,n,n,n,n,25µM,n
CC(=O)c1sc(NC(=O)c2c(-c3ccccc3)c(-c3ccccc3)nn(C)c2=O)nc1C,x,x,x,x,n,u
COc1ccccc1C(=O)Nc1cccc(C(=O)OCc2cc(=O)n3cc(C)sc3n2)c1,x,x,x,x,x,n
Cc1ccc(O)c(C(=O)c2cnn(C(=O)Cc3csc(C)n3)c2)c1,16.4µM,n,n,n,n,n
CCCCOC(=O)c1c(C)oc2c1cc(NS(=O)(=O)c1cc(OC)ccc1OC)c1ccccc12,x,x,x,x,n,n
COc1ccc(C(=O)N2CCC[C@@]3(CCN(c4cccc(-c5ccccc5)c4)C3)C2)cc1,x,x,x,x,n,x
COc1ccc(NC(=O)Nc2nc3ccccc3s2)cc1,u,u,1.6µM,1.8µM,x,2.4µM
CC(=O)Nc1ccc(N=NN2CCOCC2)cc1,u,u,n,n,n,u
Cc1nn(-c2ccccc2)c(C)c1NC(=O)COc1ccc2ccccc2c1,u,n,n,n,x,n
O=C(NNc1nc2ccccc2s1)Nc1ccc(F)cc1,u,u,3.2µM,4µM,x,u
O=C(NC(=S)Nc1ccccc1Cl)c1csnn1,u,n,n,n,n,13µM
COc1ccccc1CNC(=O)c1oc2ccc(S(=O)(=O)N3CCCC3)cc2c1C,u,n,n,n,n,n
SMILES,ELG1 repair inh,ELG1 genotox,Rab9 promoter act,NPC1 prom act,SMN2 splice up,FLuc modulator
CC(/C=C1\SC(=S)N(CCCC(=O)Nc2ccc(C(=O)O)c(O)c2)C1=O)=C\c1ccccc1,u,u,u,n,35µM,11µM
Cc1ccc(NC(=O)Cn2c(=O)n(CCCCC(=O)NCc3ccccc3Cl)c(=O)c3ccccc32)cc1,x,x,x,x,n,n
CCOC(=O)CSc1nc2cc(C)ccc2cc1C#N,u,u,1.26µM,0.708µM,14.1µM,u
OCC1CCCN(C(=S)Nc2ccc(Nc3ccccc3)cc2)C1 (centres undefined),u,u,2µM,u,u,9.5µM
Cc1cc(Cl)ccc1OCCCC(=O)N1CCOCC1,u,u,u,n,n,u
CCC(=O)Nc1ccc(C(=O)Nc2cccc(C)n2)cc1,u,u,2.5µM,3.5µM,x,17µM
O=c1cc(-c2ccccc2)nc2cc(-c3ccco3)[nH]n12,n,n,u,n,x,3.4µM
